# From PubChem
# NOD2-RIPK2 inh: NOD2-RIPK2 binding disruptors in cells, primary screen, fluorescence, CHO cells, BLA complementation; CCF4 ratio; inhibition, % at 4.98 µM; hit rate 0.38% among 360,000; AID 624267, 2012; in the data active = inhibition above about 21%
# ANO1 block: TMEM16A chloride channel inhibitors, primary screen, cell-based, HTS | HEK293 TMEM16A/YFP iodide influx fluorescence, ionomycin | normalized B-score (activity score, 25-100; higher = stronger inhibition) at 10 µM | hit rate 1.2% among 310,000;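 active = ratio plate-corrected score three or more library SD toward inhibition, starting fluorescence score within five deviations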;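 note: score derived from kinetic fluorescence span divided by baseline fluorescence per well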
# TLR9-MyD88 inh: inhibitors of TLR9-MyD88 association in cells, primary screen, cell-based, CHO, BLA complementation, fluorescence; Toll-like receptor 9 (Homo sapiens) + Myeloid differentiation primary response protein …; inhibition, % at 4.98 µM; CCF4 FRET ratio; hit rate 0.21% among 340,000;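 active = inhibition above the mean over all tested compounds plus 3 SD, cut at about 21% in these data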
# GRK2 inh: compounds blocking aptamer binding on GRK2 – biochemical, human GRK2, bead flow cytometry, HTS, primary screen. Beta-adrenergic receptor kinase 1 (Homo sapiens), P25098. inhibition of aptamer binding, % at 10 µM. FAM-aptamer displacement from GRK2. hit rate 0.59% among 330,000. AID 488847, 2010;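 active = inhibition of aptamer binding above 40%, roughly 3 SD of noise, on plates passing a quality check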;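 note: median bead fluorescence of bound FAM aptamer so fluorescent compounds give negative values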
# Target sequence (P25098 whole entry, looked up): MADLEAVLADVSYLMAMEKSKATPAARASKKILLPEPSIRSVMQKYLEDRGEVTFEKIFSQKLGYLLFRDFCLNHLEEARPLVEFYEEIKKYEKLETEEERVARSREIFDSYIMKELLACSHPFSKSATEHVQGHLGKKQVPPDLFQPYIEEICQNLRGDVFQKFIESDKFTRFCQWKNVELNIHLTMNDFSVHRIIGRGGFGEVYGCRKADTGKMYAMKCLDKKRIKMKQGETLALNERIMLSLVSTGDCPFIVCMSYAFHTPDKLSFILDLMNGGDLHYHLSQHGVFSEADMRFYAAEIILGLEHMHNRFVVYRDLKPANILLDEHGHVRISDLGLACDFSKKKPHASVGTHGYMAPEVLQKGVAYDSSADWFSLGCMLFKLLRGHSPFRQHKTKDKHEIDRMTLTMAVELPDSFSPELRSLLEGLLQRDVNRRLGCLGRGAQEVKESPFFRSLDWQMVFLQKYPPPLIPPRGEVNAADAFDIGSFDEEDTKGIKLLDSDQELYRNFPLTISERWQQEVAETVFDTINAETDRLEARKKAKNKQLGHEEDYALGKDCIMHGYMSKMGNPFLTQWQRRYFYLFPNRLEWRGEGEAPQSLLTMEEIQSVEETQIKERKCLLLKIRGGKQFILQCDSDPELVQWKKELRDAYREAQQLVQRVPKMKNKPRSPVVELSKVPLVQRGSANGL
# ANO1 activ: TMEM16A chloride channel activators or potentiators, primary screen, cell-based, HTS; Anoctamin-1 (Mus musculus), Q8BHY3; B-score at 10 µM; hit rate 0.3% among 340,000; HEK293 TMEM16A/YFP-H148Q/I152L, iodide quench fluorescence; active compounds read low;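 active = fluorescence-ratio B-score plate-corrected deviation score at least 3 library SD below zero, with starting fluorescence score within 5 deviations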;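 note: channel opened by trigger with iodide after compound preincubation; score built on the fluorescence ratio of max minus min over baseline; more negative score means more quench and so TMEM16A activation or potentiation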
# TLR4-MyD88 BLA: inhibitors of TLR4-MyD88 association in cells, primary screen, cell-based, HeLa CL3-4, BLA complementation, FRET ratio | HeLa CL3-4 TLR4/MyD88 BLA complementation | inhibition, % at 8.4 µM | hit rate 0.18% among 200,000 | AID 861, 2007; in the data active = inhibition above about 25%
# NOD2 RIPK2 conf: NOD2-RIPK2 binding disruptors, retest, confirmation, fluorescence, CHO cells, BLA complementation, triplicate; shares compounds with NOD2-RIPK2 inh; CCF4 FRET; inhibition, % at 4.98 µM; hit rate 70% among 1,200; AID 624370, 2012;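 active = mean inhibition across replicates above a set limit taken from the earlier primary screen, cut at about 21% in these data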
# BLA counter: hits BLA reporter in NOD2-RIPK2 inhibitor counterscreen; shares compounds with NOD2-RIPK2 inh; CHO BLA reporter, CCF4 FRET ratio; inhibition, % at 4.98 µM; hit rate 57% among 1,200; AID 624371;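 active = mean inhibition above the low-control mean inhibition plus three low-control SD, cut at about 11% in these data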
# Numbers stand for hits; – = inactive; · = not tested or not shown. Compounds with a hit are over-represented: about 2.2% of the library has one in this group of screens.
SMILES,NOD2-RIPK2 inh,ANO1 block,TLR9-MyD88 inh,GRK2 inh,ANO1 activ,TLR4-MyD88 BLA,NOD2 RIPK2 conf,BLA counter
O=c1[nH]c2cc3c(cc2cc1CN(CCCO)Cc1nnnn1Cc1ccc(F)cc1)OCO3,26.1,–,–,–,–,–,–,–
O=C(Nc1cccc(S(=O)(=O)N2CCOCC2)c1)c1cc([N+](=O)[O-])ccc1N1CCOCC1,–,–,–,–,–,·,·,·
O=C(Nc1ccc(S(=O)(=O)N2CCCCCC2)cc1)c1[nH]ncc1[N+](=O)[O-],29.1,–,26.2,–,–,·,–,–
CCOC(=O)N1CCN(C(=O)COc2cc(=O)n(CC)c3ccccc23)CC1,–,–,–,–,–,–,·,·
O=C(NC(c1ccc(-c2ccccc2)cc1)c1cnccn1)C1CCN(Cc2ccc3c(c2)OCO3)CC1 (centres undefined),–,·,·,·,·,·,·,·
N#Cc1c(F)cccc1NCc1cccnc1,–,–,–,–,–,·,·,·
CN(CC(=O)Nc1ccccc1Cl)C(=O)CN1C(=O)C2CC=CCC2C1=O (centres undefined),–,·,–,–,–,·,·,·
CCCCCc1ccc(OCCCC[n+]2ccccc2)c(CCCCC)c1,–,–,–,–,–,–,·,·
CN1CCN(Cc2c(O)c(Cl)cc3c(-c4ccccc4)cc(=O)oc23)CC1,21.2,–,–,–,–,–,21.4,24.1
CC(C)(C)c1cc(C(=O)CCN2CCOCC2)cc(C(C)(C)C)c1O,48,–,–,–,–,·,–,–
Cc1cc(C(F)(F)F)c2c(N)c(C(=O)NCc3ccc(Cl)cc3)sc2n1,24,·,·,·,·,·,23,21
O=c1c2ccc(F)cc2sn1-c1ccccc1,36.4,·,–,·,·,·,46.0,–
CC(C)Oc1ccc(CNC(=O)Cn2ccc3cc(S(=O)(=O)N4CCCC4)ccc32)cc1,26.6,–,–,–,–,·,–,–
COc1ccc(NC(=O)C2(C)CCCN(C(C)C)C2)cc1F (centres undefined),–,·,·,·,·,·,·,·
COc1ccc(CN2CCn3ncc(C(=O)Nc4ccccc4)c3C2=O)cc1,22.4,–,–,–,–,–,–,–
CCc1ccc(CN2CCCC(C(=O)Nc3ccc(-c4cscn4)cc3)C2)o1 (centres undefined),–,–,–,–,–,·,·,·
O=S(=O)(c1ccc(NC(=S)N/N=C/c2ccc(O)c(O)c2)cc1)N1CCOCC1,–,–,–,–,–,·,·,·
NC(=O)c1ccc(C(F)(F)F)n(Cc2cccc(Cl)c2)c1=O,–,–,–,–,–,–,·,·
COCCn1c(SCC(=O)N2CCCCCC2)nnc1-c1ccco1,–,–,–,–,–,·,·,·
CSc1ccccc1-c1nc(-c2ccncc2)no1,–,–,–,–,–,·,·,·
Cc1ccc(CNC(=O)Nc2ccc3c(c2)N(C)C(=O)CS3)cc1,27.2,–,–,–,–,–,–,–
CCOC(=O)[C@]12CCCC=C1N(CCC1=CCCCC1)C(=O)[C@H](CC(=O)NCC1CCCCC1)C2,–,·,·,·,·,·,·,·
CC(C)(C)OC(=O)NCCCCCNC(=O)c1[nH]cnc1C(=O)N[C@@H](Cc1ccccc1)C(=O)OC(C)(C)C,31,·,–,–,–,·,–,–
C=C1C(=O)[C@]23C[C@H]1CC[C@H]2[C@]1(C)[C@@H](OC(C)=O)CC[C@@](C)(C(=O)OC)[C@H]1C[C@@H]3OC(C)=O,59.3,·,·,·,·,·,55.5,–
Cc1nc([N+](=O)[O-])c(Br)n1Cc1ccc(Cl)c(Cl)c1,23.3,·,–,·,–,–,42.6,–
SMILES,NOD2-RIPK2 inh,ANO1 block,TLR9-MyD88 inh,GRK2 inh,ANO1 activ,TLR4-MyD88 BLA,NOD2 RIPK2 conf,BLA counter
COc1ccc(C(=O)N/N=C/c2sc3ccccc3c2O)cc1,22,–,–,–,–,–,–,–
CCc1cc(SC#N)cc(C)c1NC(=O)CCl,24.2,–,–,–,–,–,24.5,–
COc1ccc(C2C(C(=O)NCCCN3CCOCC3)c3ccccc3C(=O)N2c2ccc(OC)cc2)cc1 (centres undefined),24,–,–,–,–,–,–,–
O=C(CCl)N1CCN2C(=O)c3ccccc3C12c1ccc(Cl)cc1 (centres undefined),–,–,–,–,–,–,·,·
Cc1cc2[nH]c3c4ccccc4nc(C)c3c2cc1C,21.4,·,–,·,–,·,26.1,–
CCC(=O)Nc1nc2n(n1)C(c1ccc(OC)cc1)C=C(c1ccccc1)N2 (centres undefined),·,–,·,–,·,–,·,·
CC(Sc1nnc(C2CC2)n1C)C(=O)Nc1ccc(N2CCOCC2)cc1 (centres undefined),–,·,–,·,–,·,·,·
O=C(O)C1CC=CCC1C(=O)NC1CCCCC1 (centres undefined),–,–,–,–,–,–,·,·
O=[N+]([O-])c1ccc(N/N=C/c2ccccc2)c(F)c1,24.1,–,–,–,–,–,27.0,29.9
COC(=O)Nc1ccc(SCC(=O)c2cccc([N+](=O)[O-])c2)cc1,22,–,–,–,–,·,–,–
O=C(CSc1ccccn1)Nc1nonc1[N+](=O)[O-],31,–,–,–,–,·,–,–
Cc1ccnc(N/C=C(\C#N)c2nc(-c3cccc(Br)c3)cs2)c1,27.0,–,–,–,–,–,30.0,29.7
CC(=O)Nc1ccc(NC(=O)c2cc(-c3cc(C)cc(C)c3O)n[nH]2)cc1,–,–,–,–,–,·,·,·
CC(=O)Nc1ccc(-c2ccnc3c2CC(C)(C(=O)Nc2ccc(Cl)cc2)O3)cc1 (centres undefined),21.0,·,·,·,·,·,–,–
CS(=O)(=O)N(Cc1ccccc1)c1ccc(C(=O)Nc2ccccc2Sc2ccccc2)cc1,–,–,–,–,–,–,·,·
Cc1cccc(C)c1NC(=O)C(c1ccc(C(F)(F)F)cc1)n1c(=O)c(-c2cc3ccccc3[nH]2)nc2ccccc21 (centres undefined),47.3,·,·,·,·,·,45.0,69.3
Cc1cc(SC#N)cc(C)c1NC(=O)CCl,30.7,–,–,–,–,–,28.3,–
Cc1ccc(C(=O)NCc2ccco2)cc1,–,–,–,–,–,·,·,·
Cc1cc(C(=O)CN2C(=O)c3cccc(N)c3C2=O)c(C)n1Cc1cccs1,24,–,–,–,–,–,29,42
